In paper PMC5700166:
Residue numbers refer to the chain shown, from its start.

How the values were obtained:
Assay in all cases: protein-binding microarray (PBM); PBM: ~300 nM protein, 6 mM HEPES pH 7.8, 80 mM KCl, 0.5 mM EDTA, 0.5 mM EGTA, 6% glycerol, 35 ng/ul poly-dIdC, 1% milk, 1 h, room temperature; Ap Aiptasia and Nv Nematostella (sea anemones) / Co Capsaspora / Aq Amphimedon (sponge) / Dm Drosophila / Hu human; RHD is the Rel homology domain; high values mean tight binding
Settings in all cases: dsDNA, one strand shown
[1] = molecular target: T1, GST-Ap-NF-kB RHD (Exaiptasia pallida (Aiptasia), UniProt A0A913YAJ5 2-422)
T1 sequence: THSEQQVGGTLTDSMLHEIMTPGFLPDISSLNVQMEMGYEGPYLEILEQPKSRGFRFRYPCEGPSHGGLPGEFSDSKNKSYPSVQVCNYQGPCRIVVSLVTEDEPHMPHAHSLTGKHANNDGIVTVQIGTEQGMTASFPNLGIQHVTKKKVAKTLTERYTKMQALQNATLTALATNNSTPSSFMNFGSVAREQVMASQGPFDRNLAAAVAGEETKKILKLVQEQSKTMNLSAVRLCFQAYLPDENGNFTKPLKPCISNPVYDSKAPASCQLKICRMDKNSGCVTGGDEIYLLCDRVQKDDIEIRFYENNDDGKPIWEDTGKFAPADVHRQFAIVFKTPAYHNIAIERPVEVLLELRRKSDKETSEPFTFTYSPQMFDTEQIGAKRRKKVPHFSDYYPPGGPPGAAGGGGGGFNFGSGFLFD

[2] = molecular target: T2, GST-Nv-NF-kB (Cys allele) (Nematostella vectensis, UniProt E5G601 2-411)
T2 sequence: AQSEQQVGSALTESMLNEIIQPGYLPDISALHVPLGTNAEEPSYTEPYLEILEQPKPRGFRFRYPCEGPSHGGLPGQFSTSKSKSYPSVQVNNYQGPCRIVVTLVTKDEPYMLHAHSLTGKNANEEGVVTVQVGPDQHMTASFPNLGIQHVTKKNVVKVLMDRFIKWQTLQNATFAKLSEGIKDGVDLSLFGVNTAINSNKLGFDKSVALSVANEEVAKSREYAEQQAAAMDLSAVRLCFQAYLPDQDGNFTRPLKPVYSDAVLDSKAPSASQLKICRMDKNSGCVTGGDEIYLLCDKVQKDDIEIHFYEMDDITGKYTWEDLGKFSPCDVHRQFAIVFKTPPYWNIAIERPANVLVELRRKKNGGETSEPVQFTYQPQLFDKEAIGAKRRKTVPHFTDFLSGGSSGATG

[3] = molecular target: T3, GST-Nv-NF-kB (Ser allele) (Nematostella vectensis, UniProt A7UNT2 2-411)
T3 sequence: T2 sequence with Q21R, C66S, S207N, E215Q, V217A, E225K, A268E, D399E

[4] = molecular target: T4, GST-Co-NF-kB (Capsaspora owczarzaki, UniProt F1ARL5 200-546)
T4 sequence: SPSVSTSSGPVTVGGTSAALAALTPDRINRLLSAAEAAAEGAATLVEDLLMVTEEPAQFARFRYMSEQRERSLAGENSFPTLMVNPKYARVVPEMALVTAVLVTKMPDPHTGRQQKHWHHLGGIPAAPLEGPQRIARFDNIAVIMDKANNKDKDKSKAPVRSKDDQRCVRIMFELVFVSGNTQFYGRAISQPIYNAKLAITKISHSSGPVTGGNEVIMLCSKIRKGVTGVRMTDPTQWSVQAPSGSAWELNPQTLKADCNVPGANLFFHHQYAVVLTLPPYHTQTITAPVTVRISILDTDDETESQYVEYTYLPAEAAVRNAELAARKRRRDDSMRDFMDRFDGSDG

[5] = molecular target: T5, GST-Dm-Relish (Drosophila melanogaster, UniProt Q94527 99-473)
T5 sequence: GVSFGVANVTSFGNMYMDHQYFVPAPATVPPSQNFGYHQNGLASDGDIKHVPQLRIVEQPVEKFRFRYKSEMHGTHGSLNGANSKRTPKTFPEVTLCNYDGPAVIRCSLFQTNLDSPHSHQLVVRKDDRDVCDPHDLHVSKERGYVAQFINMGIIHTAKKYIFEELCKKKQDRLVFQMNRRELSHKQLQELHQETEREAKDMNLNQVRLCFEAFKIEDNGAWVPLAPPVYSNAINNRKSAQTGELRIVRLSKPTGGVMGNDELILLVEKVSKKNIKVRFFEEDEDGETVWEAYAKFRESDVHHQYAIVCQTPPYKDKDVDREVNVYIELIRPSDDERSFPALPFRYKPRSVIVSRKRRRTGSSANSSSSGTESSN

[6] = molecular target: T6, GST-Aq-NF-kB (Amphimedon queenslandica, UniProt A9Y5G7 2-389)
T6 sequence: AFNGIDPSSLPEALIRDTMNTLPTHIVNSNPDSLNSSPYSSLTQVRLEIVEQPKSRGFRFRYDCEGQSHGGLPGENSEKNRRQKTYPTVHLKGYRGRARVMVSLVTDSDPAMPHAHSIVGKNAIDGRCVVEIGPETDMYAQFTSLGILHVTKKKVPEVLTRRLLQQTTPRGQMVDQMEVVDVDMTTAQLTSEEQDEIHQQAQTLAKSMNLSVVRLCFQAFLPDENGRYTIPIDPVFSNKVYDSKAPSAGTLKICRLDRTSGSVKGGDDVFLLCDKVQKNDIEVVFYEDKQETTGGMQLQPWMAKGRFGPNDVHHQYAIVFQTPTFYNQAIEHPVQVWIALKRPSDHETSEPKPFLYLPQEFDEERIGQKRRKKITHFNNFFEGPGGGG

[7] = molecular target: GST-Hu-p50 (Homo sapiens, UniProt P19838 7-356)
Chain of GST-Hu-p50 (P19838 7-356): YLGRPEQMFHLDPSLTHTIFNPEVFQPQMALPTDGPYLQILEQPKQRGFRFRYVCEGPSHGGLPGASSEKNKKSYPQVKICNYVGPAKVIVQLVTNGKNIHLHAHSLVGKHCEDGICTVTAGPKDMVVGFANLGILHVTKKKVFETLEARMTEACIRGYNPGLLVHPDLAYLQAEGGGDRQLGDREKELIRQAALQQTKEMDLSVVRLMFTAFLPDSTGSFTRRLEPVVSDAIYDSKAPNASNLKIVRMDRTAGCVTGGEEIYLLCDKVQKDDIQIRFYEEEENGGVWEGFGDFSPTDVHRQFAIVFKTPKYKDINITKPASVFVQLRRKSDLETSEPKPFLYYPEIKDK

Sequence	binding signal [1]	binding signal [2]	binding signal [3]	binding signal [4]	binding signal [5]	binding signal [6]	binding signal [7]
CCGATTAACATCAAAAGAACCCCTGATGTTAATCGGGTCTTGATTCGCTTGACGCTGCTG	4.18 z-score	3.46 z-score	3.14 z-score	2.76 z-score	5.45 z-score	4.8 z-score	4.47 z-score
CCGATTAACATCAGGGGAAATACTGATGTTAATCGGGTCTTGATTCGCTTGACGCTGCTG	7.87 z-score	8.59 z-score	11 z-score	8.2 z-score	9.53 z-score	7.18 z-score	6.88 z-score
CCGATTAACATCAGGCAACCCCCTGATGTTAATCGGGTCTTGATTCGCTTGACGCTGCTG	5.96 z-score	3.96 z-score	3.97 z-score	2.03 z-score	6.58 z-score	6.21 z-score	5.13 z-score
CCGATTAACATCAGGGACTTTTATGATGTTAATCGGGTCTTGATTCGCTTGACGCTGCTG	7.76 z-score	9.97 z-score	9.79 z-score	1.97 z-score	8.37 z-score	7.89 z-score	6.59 z-score
CCGATTAACATCACTAGTTTCCCTGATGTTAATCGGGTCTTGATTCGCTTGACGCTGCTG	3.06 z-score	3.43 z-score	4.61 z-score	4.16 z-score	1.28 z-score	3.03 z-score	2.26 z-score
CCGATTAACATCAGAAACCCCCCTGATGTTAATCGGGTCTTGATTCGCTTGACGCTGCTG	9.47 z-score	7.7 z-score	7.63 z-score	3.94 z-score	9.65 z-score	7.6 z-score	6.97 z-score
CCGATTAACATCAAAGTCCCCCTTGATGTTAATCGGGTCTTGATTCGCTTGACGCTGCTG	7 z-score	6.84 z-score	6.92 z-score	4.36 z-score	8.18 z-score	6.66 z-score	6.67 z-score
CCGATTAACATCAGGGGGGCGCATGATGTTAATCGGGTCTTGATTCGCTTGACGCTGCTG	3.86 z-score	3.14 z-score	3.06 z-score	3.25 z-score	4.09 z-score	4.07 z-score	4.13 z-score
CCGATTAACATCACAAGTTTCCCTGATGTTAATCGGGTCTTGATTCGCTTGACGCTGCTG	4.14 z-score	5.33 z-score	5.84 z-score	4.92 z-score	2.52 z-score	5.24 z-score	4.17 z-score
CCGATTAACATCACCCATTTCCCTGATGTTAATCGGGTCTTGATTCGCTTGACGCTGCTG	2.51 z-score	3.07 z-score	3.99 z-score	3 z-score	1.35 z-score	2.52 z-score	2.57 z-score
CCGATTAACATCAGGAATTCCCCTGATGTTAATCGGGTCTTGATTCGCTTGACGCTGCTG	11.7 z-score	12.5 z-score	11.7 z-score	7.64 z-score	9.99 z-score	11.5 z-score	7.74 z-score
CCGATTAACATCAGATCTCCCCCTGATGTTAATCGGGTCTTGATTCGCTTGACGCTGCTG	6.98 z-score	5.31 z-score	6.01 z-score	8.07 z-score	2.64 z-score	4.88 z-score	5.76 z-score
CCGATTAACATCAAGGGGGTATCTGATGTTAATCGGGTCTTGATTCGCTTGACGCTGCTG	6.66 z-score	4.44 z-score	4.28 z-score	3.26 z-score	3.38 z-score	4.34 z-score	4.61 z-score
CCGATTAACATCACCGTTCCCCCTGATGTTAATCGGGTCTTGATTCGCTTGACGCTGCTG	6.48 z-score	5.21 z-score	6.93 z-score	6.76 z-score	2.76 z-score	4.51 z-score	5.25 z-score
CCGATTAACATCAGTTTTCCCCATGATGTTAATCGGGTCTTGATTCGCTTGACGCTGCTG	6.49 z-score	7.03 z-score	9.09 z-score	9.45 z-score	3.42 z-score	4.82 z-score	5.76 z-score
CCGATTAACATCAAAAAACCCCCTGATGTTAATCGGGTCTTGATTCGCTTGACGCTGCTG	12.1 z-score	11.4 z-score	12.1 z-score	5.28 z-score	11.4 z-score	9.82 z-score	8.38 z-score
CCGATTAACATCAGGGGGTACAATGATGTTAATCGGGTCTTGATTCGCTTGACGCTGCTG	4.98 z-score	3.08 z-score	4.91 z-score	4.94 z-score	2.37 z-score	2.98 z-score	3.09 z-score
CCGATTAACATCAGAATTCCCCCTGATGTTAATCGGGTCTTGATTCGCTTGACGCTGCTG	10.1 z-score	11.8 z-score	11.7 z-score	10.8 z-score	8.22 z-score	8.47 z-score	8.34 z-score
CCGATTAACATCACCCTTTCCCCTGATGTTAATCGGGTCTTGATTCGCTTGACGCTGCTG	4.99 z-score	5.19 z-score	7.16 z-score	5.72 z-score	1.82 z-score	4.33 z-score	3.91 z-score
CCGATTAACATCAAAATTTCCCATGATGTTAATCGGGTCTTGATTCGCTTGACGCTGCTG	3.99 z-score	6.36 z-score	6.16 z-score	5.2 z-score	4.56 z-score	5.77 z-score	4.79 z-score
CCGATTAACATCAGGTTTCCCCATGATGTTAATCGGGTCTTGATTCGCTTGACGCTGCTG	6.59 z-score	7.14 z-score	8.78 z-score	7.88 z-score	4.69 z-score	5.35 z-score	5.34 z-score
CCGATTAACATCAAAATCCCCCATGATGTTAATCGGGTCTTGATTCGCTTGACGCTGCTG	9.1 z-score	9.28 z-score	10.2 z-score	6.67 z-score	8.88 z-score	7.37 z-score	7.45 z-score
CCGATTAACATCAGGGGACTTTATGATGTTAATCGGGTCTTGATTCGCTTGACGCTGCTG	7.86 z-score	8.29 z-score	7.92 z-score	3.64 z-score	8.18 z-score	7.13 z-score	6.72 z-score
CCGATTAACATCAGGGAATTCTATGATGTTAATCGGGTCTTGATTCGCTTGACGCTGCTG	5.04 z-score	6.52 z-score	6.75 z-score	3.81 z-score	3.59 z-score	5.61 z-score	4.8 z-score
